# Screens deposited in PubChem BioAssay by several laboratories.
# IEC-6 cytotox: cytotoxicity in IEC-6 intestinal epithelial cells, primary screen, cytotoxicity control for KLF5 inhibitor project, cell-based, luminescence. IEC-6 cytotoxicity, luminescence viability. 290,000 compounds, 0.78% hits. inhibition, % at 5 µM. AID 1825, 2009;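 further: 0% = plate median of test compound wells and 100% = cytotoxic reference compound wells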
# BaF3 tox: parental Ba/F3 cell viability inhibition, counter-screen for JAK2V617F inhibitor project, murine pro-B, CellTiter-Glo luminescence; CellTiter-Glo ATP luminescence; inhibition, % at 5.6 µM; 220,000 compounds, 1.1% hits;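 active means inhibition above a per-campaign cutoff, the mean inhibition of all tested compounds plus 3 SD, cut at about 27% in these data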;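 further: 0% = DMSO wells and 100% = JAK Inhibitor I control wells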
# KLF5 inh: KLF5 expression inhibitors, primary screen, DLD-1 cells, luminescence. DLD-1 KLF5 promoter-luciferase reporter. inhibition, % at 5 µM. 290,000 compounds, 0.23% hits;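 active means inhibition above a per-plate limit of that plate's mean compound inhibition plus 3 SD, cut at about 60% in these data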;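 further: 0% = DMSO wells and 100% = LY294002 at 200 µM; higher means less KLF5 promoter-driven luciferase light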
# APP transl inh: inhibitors of APP translation via 5'UTR reporter, primary screen, APP 5'UTR luciferase, SH-SY5Y cells | SH-SY5Y APP 5'UTR-luciferase reporter, luminescence | inhibition, % at 2 µM | 190,000 compounds, 0.82% hits | AID 1285, 2008;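 active means inhibition above a set limit, derived from the sample mean plus 3 SD, cut at about 45% in these data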
# Ba/F3 V617F tox: reduced viability of JAK2V617F-dependent Ba/F3 cells, primary screen, JAK2V617F inhibitor project, cell-based, Ba/F3 EpoR-JAK2V617F, luminescence; AID 1446, 2008; inhibition, % at 5.6 µM; 220,000 compounds, 1.1% hits; ATP luminescence;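 active means inhibition above the campaign mean plus 3 SD over all tested compounds, cut at about 24% in these data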;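 further: cytokine-independent growth of Ba/F3 cells driven by EpoR plus mutant JAK2; 0% = DMSO-treated cells and 100% = JAK inhibitor I control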
# IEC-6 tox confirm: cytotoxic compounds in IEC-6 epithelial cells, confirmation, cytotoxicity control, cell-based, luminescence; IEC-6 rat intestinal epithelial viability; AID 1907, 2009; 1,900 compounds, 63% hits; shares compounds with IEC-6 cytotox; inhibition, % at 5 µM;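 further: 0% = vehicle and 100% = reference cytotoxic drug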
# * marks the source's active call; other numbers are inactive results; x = no result given. In the library only some 1.9% were active in any assay of this set; here they are far more common. Unless noted, no stated cut-off is given here; in the data, active means inhibition above about 22%; inactive means the rest.
SMILES,IEC-6 cytotox,BaF3 tox,KLF5 inh,APP transl inh,Ba/F3 V617F tox,IEC-6 tox confirm
CCN1/C(=C/c2ccc3ccccc3[n+]2CCCS(=O)(=O)[O-])C=Cc2cc(C)ccc21,6,x,-9,x,x,x
C/C(Cl)=C\Cn1c(NCCc2ccccc2)nc2c1c(=O)n(C)c(=O)n2C,-5,18,-27,13,3,x
COc1cc(C(C[N+](=O)[O-])c2c(N)n(C)c(=O)n(C)c2=O)ccc1O (centres undefined),-1,3,-15,-2,-1,x
COC(=O)c1c(C)[nH]c(C(=O)N2CCN(c3ccc(OC)cc3)CC2)c1C,-1,9,-34,7,1,x
CC(C)C(NC(=O)c1ccc(C(C)(C)C)cc1)C(=O)NC1=NCCS1 (centres undefined),5,5,7,2,-1,x
COC(=O)c1ccc(Cl)c(NS(=O)(=O)c2ccc3c(c2)OCCO3)c1,28*,4,45,4,3,2
Nc1ccn([C@@H]2O[C@H](CO)[C@@H](O)[C@@H]2O)c(=O)n1,90*,80*,16,83*,74*,76*
CC(=O)c1ccc(Nc2c3c(nc4ccccc24)CCCC3)cc1,25*,-4,-10,x,2,20
Cc1cc(C)cc(NS(=O)(=O)c2ccc3[nH]cc(C(=O)NCc4ccco4)c(=O)c3c2)c1,28*,66*,-2,0,64*,29*
O=C(Nc1ccccc1)Nc1ccc(-n2ccc(C(F)(F)F)n2)cc1,22*,63*,-138,x,58*,23*
C/C(=N\NC(=O)c1n[nH]c2c1CCC2)c1ccco1,79*,86*,61,x,83*,10
CCOC(=O)c1ccc(NC(=S)N(CCCN2CCN(CC)CC2)Cc2ccco2)cc1,7,3,5,-20,4,x
COc1ccc(C(=O)N[C@H](C(=O)Nc2nc3ccccc3[nH]2)C(C)C)cc1,63*,61*,-25,77*,42*,59*
COc1ccc(-n2cc(-c3ccccc3)[nH]c2=S)c(OC)c1,26*,x,3,x,x,4
O=C(NCc1ccccn1)Nc1cccc([N+](=O)[O-])c1,-2,x,-45,x,x,x
CCn1c(Cc2ccccc2)nnc1SCC(=O)Nc1cc(C)on1,7,3,14,-21,3,x
CCCC(=O)NC(c1ccco1)c1cc([N+](=O)[O-])c2cccnc2c1O (centres undefined),-5,7,-19,-7,2,x
COc1cc2c(cc1OC)C(C)N(C(=O)Nc1ccccc1)CC2 (centres undefined),63*,x,60,x,x,50*
COc1ccccc1CNS(=O)(=O)c1ccc(NC(C)=O)cc1,-1,8,-13,6,-3,x
COCCn1c(SC(C)C(=O)Nc2ncc(Cl)cc2Cl)nc2ccccc21 (centres undefined),24*,3,29,2,0,27*
c1ccc(CNc2c3ccccc3nc3ccccc23)cc1,26*,x,-4,x,x,16
Cc1csc(NC(=O)C2CCN(S(=O)(=O)c3cccs3)CC2)n1,-3,-3,-21,0,-6,x
O=C(c1ccc(Br)s1)N1CCN(c2ccccn2)CC1,-7,x,-25,x,x,x
COc1ccc(-c2cc3nc(C)cc(-c4ccc(OC)cc4)n3n2)cc1,2,x,-3,x,x,x
CCn1c(CNc2nc(-c3ccccc3)cs2)nnc1SCC(=O)NCc1ccco1,3,1,-13,3,-4,x
SMILES,IEC-6 cytotox,BaF3 tox,KLF5 inh,APP transl inh,Ba/F3 V617F tox,IEC-6 tox confirm
OCCC1CN(Cc2cnc(-c3ccccc3)s2)CCN1C1CCCC1 (centres undefined),3,5,-16,-19,2,x
O=C(O)c1cc(=O)[nH]c2c(Cl)cccc12,5,4,-4,-2,-2,x
COc1cccc(NC(=O)c2nc(S(C)(=O)=O)ncc2Cl)c1,100*,x,30,x,x,17
c1csc(-n2nc3ccccc3n2)c1,-1,4,-26,-12,-1,x
CCOC(=O)c1sc(NC(=O)CCc2ccccc2)nc1C,54*,x,46,x,x,22*
Cc1cccn2c(=O)c3cc(C(=O)NCCc4ccccc4)c(=N)n(Cc4ccco4)c3nc12,63*,x,25,x,x,-2
COc1ccccc1C1CC(=O)Nc2cc3c(cc21)OCCO3 (centres undefined),75*,72*,64*,95*,73*,60*
FC(F)(F)c1cccc(-c2nc3nc(Cl)c(Cl)nc3[nH]2)c1,31*,3,-47,x,4,39*
CCOC(=O)c1ccc(NC(=O)c2nc(S(=O)(=O)Cc3ccccc3)ncc2Cl)cc1,50*,x,23,x,x,16
Cc1cc(C)n(-c2nc3ccccc3c(=O)n2OCC(=O)N(C)C)n1,1,4,-15,3,-1,x
NC(=O)c1ccc(-n2nnnc2Oc2ccccc2C(=O)N2CCOCC2)cc1,-4,0,-20,7,-3,x
CCOC(=O)c1[nH]c(C)c(C(=O)Nc2ccccc2F)c1C,47*,62*,5,62*,68*,46*
Cc1cccc(/C=N\NC(=O)c2ccc(Cl)cc2)c1O,23*,2,-50,-2,-1,51*
S=C(/N=c1/sccn1Cc1ccccc1)NC1CC1,-5,x,-6,x,x,x
CCOc1ccc(N(C)S(=O)(=O)c2ccc(-c3cc(C)no3)s2)cc1,57*,x,39,x,x,38*
Brc1ccc(-c2cnc3n2CCCC3)cc1,3,-1,4,-7,-4,x
Cc1ccccc1C(=O)c1c[nH]c(C(=O)N2CCN(c3ccccc3F)CC2)c1,2,3,11,-6,1,x
O=C(CCCCCNC(=O)c1ccccc1)N/N=C/c1ccccc1O,-11,0,-13,14,-5,x
O=C(Nc1nc2ccccc2[nH]1)C1CC1,33*,50*,-10,-10,18,17
CC1CC(c2ccccc2)=Nc2ccccc2N1 (centres undefined),2,x,-48,x,x,x
Brc1ccc2c(c1)CN1CCCC1=N2,34*,x,-7,x,x,12
Cc1ccc(S(=O)(=O)NCc2ccccn2)c(C)c1C,1,x,-3,x,x,x
Cc1nc2ccccc2c(=O)n1NC(=O)c1c(F)cccc1F,7,x,-24,x,x,x
COc1ccc(NS(=O)(=O)c2cc(NC(=O)c3ccc(=O)[nH]c3)ccc2N2CCCC2)cc1,42*,x,21,x,x,25*
CC1CC(C)CN(S(=O)(=O)c2ccc(Oc3ccc([N+](=O)[O-])cc3)cc2)C1 (centres undefined),1,10,-29,-18,0,x
